Experimental data published in PubChem BioAssay (EPA / NIEHS).
Records with an inconclusive call do not appear. The source made the active and inactive calls. How the source made its calls, unless noted: active means hit-call score of the fitted dose curve at least 0.9, where 1 is the maximum; inactive means score below 0.9.

Key:
[1] = TOX21_p53_BLA_p2_viability: Viability Assessment in the Tox21 HCT-116 p53 Agonism Beta-lactamase Assay, Phase 2 (AID 2283591; active means hit-call score of the fitted dose curve at least 0.9, where 1 is the maximum;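 further: compound exposure lasted 16 h at 37 °C; actives lower the ATP signal meaning cytotoxicity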)
Method in brief: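 Cytotoxicity readout: CellTiter-Glo ATP luminescence, 30 min at room temperature, after the beta-lactamase read. Cells were HCT116 exposed 16 h at 37C to compounds pin-transferred at 217-fold dilution from DMSO stocks.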

[2] = target: Cellular tumor antigen p53 (Homo sapiens) (UniProt P04637); assay: TOX21_p53_BLA_p2_ratio: Tox21 HCT-116 p53 Agonism Beta-lactamase Assay, Ratio, Phase 2 (AID 2283592; active means hit-call score of the fitted dose curve at least 0.9, where 1 is the maximum)
Cellular tumor antigen p53 (Homo sapiens), sequence (P04637 whole entry, looked up): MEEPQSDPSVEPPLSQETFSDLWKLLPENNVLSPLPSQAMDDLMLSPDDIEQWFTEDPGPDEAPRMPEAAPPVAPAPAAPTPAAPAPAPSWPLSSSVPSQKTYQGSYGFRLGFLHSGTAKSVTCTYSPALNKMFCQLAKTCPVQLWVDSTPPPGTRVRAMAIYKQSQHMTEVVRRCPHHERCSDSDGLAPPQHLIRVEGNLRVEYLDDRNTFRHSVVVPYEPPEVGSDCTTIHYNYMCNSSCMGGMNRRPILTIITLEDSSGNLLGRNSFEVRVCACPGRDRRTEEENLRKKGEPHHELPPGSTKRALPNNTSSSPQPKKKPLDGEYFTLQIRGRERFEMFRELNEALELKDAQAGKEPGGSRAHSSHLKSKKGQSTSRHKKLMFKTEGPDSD
Method in brief: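 Read-out is the blue/green (460/530 nm, 405 nm excitation) ratio after 2 h CCF4-AM loading, fitted as gain versus DMSO. Compounds, pinned at 217-fold dilution from DMSO stocks, stayed 16 h on HCT-116 beta-lactamase reporter cells seeded 5 h earlier.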

[3] = TOX21_p53_BLA_p3_viability: Viability Assessment in the Tox21 HCT-116 p53 Agonism Beta-lactamase Assay, Phase 3 (AID 2283593; active means hit-call score of the fitted dose curve at least 0.9, where 1 is the maximum;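 further: cells exposed to compound for 16 h before reading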)
Method in brief: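 Cellular ATP was quantified by CellTiter-Glo luminescence, read after 30 min at room temperature. Beforehand, HCT116 cells (4000/well) received compound 5 h post-seeding, 217-fold diluted from DMSO, then incubated 16 h at 37C.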

[4] = target: Cellular tumor antigen p53 (Homo sapiens) (UniProt P04637); assay: TOX21_p53_BLA_p3_ratio: Tox21 HCT-116 p53 Agonism Beta-lactamase Assay, Ratio, Phase 3 (AID 2283596; active means hit-call score of the fitted dose curve at least 0.9, where 1 is the maximum)
Method in brief: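 Cells were seeded at 4000/well, rested 5 h at 37C, then dosed with DMSO compound solutions (217-fold dilution) for 16 h. CCF4-AM substrate was loaded for 2 h at room temperature, and the 460/530 nm emission ratio was fitted for gain of signal versus DMSO.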

[5] = TOX21_p53_BLA_p4_viability: Viability Assessment in the Tox21 HCT-116 p53 Agonism Beta-lactamase Assay, Phase 4 (AID 2283597; active means hit-call score of the fitted dose curve at least 0.9, where 1 is the maximum;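 further: hits lower the luminescence signal meaning cytotoxicity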)
Method in brief: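 Cytotoxicity as reduced cellular ATP (CellTiter-Glo luminescence, 30 min room temperature), measured in the same wells following the CCF4 FRET p53 reading. Human HCT-116 cells received compounds in DMSO (217-fold dilution) for 16 h.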

[6] = target: Cellular tumor antigen p53 (Homo sapiens) (UniProt P04637); assay: TOX21_p53_BLA_p4_ratio: Tox21 HCT-116 p53 Agonism Beta-lactamase Assay, Ratio, Phase 4 (AID 2283601; active means hit-call score of the fitted dose curve at least 0.9, where 1 is the maximum)
Method in brief: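 Signal is the blue/green (460nm/530nm) ratio of cleaved versus uncleaved CCF4-AM substrate, read after 2 h substrate loading. Cells were HCT116 carrying the p53-responsive beta-lactamase reporter, dosed 16 h at 37C, 5% CO2; CellTiter-Glo measured in parallel.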

[7] = CCTE_Shafer_MEA_dev_firing_rate_mean: CCTE's Neural Network Formation Assay for Mean Firing Rate, Shafer Lab (AID 2284031)
Method in brief: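 Steps: seed rat cortical cells (1.5 x 10^5/well) with laminin on PEI-coated MEA; dose day 0; record DIV 5/7/9/12, full media and compound exchange after DIV 5 and 9 recordings; compute well-mean firing rate AUC.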

[8] = CCTE_Shafer_MEA_dev_per_burst_spike_percent: CCTE's Neural Network Formation Assay for Percent of Spikes in a Burst, Shafer Lab (AID 2284032)
Method in brief: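 Value is trapezoidal AUC over recordings on days 5, 7, 9 and 12 of the well-mean fraction of spikes falling in single-electrode bursts; rat cortical cultures exposed continuously from plating, treatment renewed DIV 5 and 9, fitted downward against DMSO.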

[9] = CCTE_Shafer_MEA_dev_active_electrodes_number: CCTE's Neural Network Formation Assay for Number of Active Electrodes, Shafer Lab (AID 2284040; active means hit-call score of the fitted dose curve at least 0.9, where 1 is the maximum)
Method in brief: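 Counts electrodes per well firing at least 5 spikes/min, recorded on days 5, 7, 9 and 12 in rat cortical cultures dosed continuously from plating (treatment refreshed DIV 5, 9). Value is the area under the curve over recordings, fitted downward relative to DMSO.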

[10] = CCTE_Shafer_MEA_dev_bursting_electrodes_number: CCTE's Neural Network Formation Assay for Number of Bursting Electrodes, Shafer Lab (AID 2284043; active means hit-call score of the fitted dose curve at least 0.9, where 1 is the maximum)
Method in brief: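 Number of electrodes reaching ≥1 burst every 2 min was recorded at DIV 5, 7, 9 and 12 and collapsed as trapezoidal area under the curve. Cultures were rat cortical neurons on MEA plates, dosed continuously from plating with medium and treatment refreshed on DIV 5 and 9.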

[11] = CCTE_Shafer_MEA_dev_per_burst_interspike_interval: CCTE's Neural Network Formation Assay for Burst Interspike Interval, Shafer Lab (AID 2284044)
Method in brief: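 Mean interspike interval within single-electrode bursts, averaged over bursting electrodes, from rat cortical cultures on MEA plates recorded on days 5, 7, 9 and 12. Continuous compound exposure from plating; trapezoidal AUC fitted downward relative to DMSO.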

[12] = CCTE_Shafer_MEA_dev_burst_duration_mean: CCTE's Neural Network Formation Assay for Mean Burst Duration, Shafer Lab (AID 2284045)
Method in brief: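 Mean single-electrode burst duration (first to last spike), averaged over bursting electrodes per well, then integrated as area-under-curve across recordings at days 5, 7, 9 and 12. Rat cortical cultures on MEAs, compound present from plating, refreshed at feeds.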

[13] = CCTE_Shafer_MEA_dev_interburst_interval_mean: CCTE's Neural Network Formation Assay for Mean Interburst Interval, Shafer Lab (AID 2284046);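 further: well-mean interburst interval of bursting electrodes as AUC over four recording days; curve fitted for decrease in interburst interval relative to DMSO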
Method in brief: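 Network formation assay in primary rat cortical cultures, exposed from DIV 0 to 12. Mean interburst interval per well, integrated as AUC over four recordings.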

[14] = CCTE_Shafer_MEA_dev_network_spike_number: CCTE's Neural Network Formation Assay for Number of Network Spikes, Shafer Lab (AID 2284048);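 further: synchronized bursts across electrodes counted on days 5 7 9 12 and integrated as AUC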
Method in brief: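 Number of network spikes (coordinated firing across electrodes) recorded on days 5, 7, 9 and 12 and summarised as area under the curve. Rat cortical cultures on MEA, continuous compound exposure with full medium/treatment exchange at DIV 5 and 9.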

[15] = CCTE_Shafer_MEA_dev_network_spike_peak: CCTE's Neural Network Formation Assay for Mean Number of Electrodes in Network Spike, Shafer Lab (AID 2284049)
Method in brief: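 Rat cortical primary culture, 1.5 x 10^5 cells/well, 48-well MEA (16 electrodes/well). Dosing day 0 through DIV 12, full media/compound exchange DIV 5, 9. AxIS adaptive spike detection; AUC over days 5/7/9/12; loss-of-signal vs DMSO.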

[16] = CCTE_Shafer_MEA_dev_spike_duration_mean: CCTE's Neural Network Formation Assay for Mean Spike Duration, Shafer Lab (AID 2284051);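 further: mean network spike duration pooled as area under curve over DIV 5 to 12 recordings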
Method in brief: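 With DMSO as baseline, loss of mean network spike duration was scored from extracellular recordings of rat cortical neurons on MEA plates. Exposure spanned plating to DIV 12; the four recording days were collapsed into one AUC value.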

[17] = CCTE_Shafer_MEA_dev_network_spike_duration_std: CCTE's Neural Network Formation Assay for Standard Deviation of Network Spike Duration, Shafer Lab (AID 2284052);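 further: hits are decreases in network spike duration SD versus DMSO vehicle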
Method in brief: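 Developing networks of rat cortical neurons were exposed over twelve days in vitro on 48-well MEA plates. Trapezoidal AUC of recordings (DIV 5–12) was analysed for signal loss relative to DMSO vehicle.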

[18] = CCTE_Shafer_MEA_dev_per_network_spike_spike_number_mean: CCTE's Neural Network Formation Assay for Mean Number of Spikes in a Network Spike, Shafer Lab (AID 2284053)
Method in brief: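 First, rat cortical cells (1.5 x 10^5/well) were seeded onto MEA wells; second, dosing began at plating and was refreshed on DIV 5 and 9; finally, network-spike spike counts across DIV 5–12 were summarized as AUC.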

[19] = CCTE_Shafer_MEA_dev_per_network_spike_spike_percent: CCTE's Neural Network Formation Assay for Percent of Spikes in a Network Spike, Shafer Lab (AID 2284054)
Method in brief: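 Metric: fraction of spikes falling in a 0.05 s window at network-spike peaks. Recordings were made on days 5, 7, 9 and 12 and collapsed by trapezoidal AUC. Cultures were rat cortical neurons on MEA plates, dosed continuously from plating, re-dosed at media changes.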

[20] = UKN5_HCS_SBAD2_cell_viability: Viability Assessment in the University of Konstanz (UKN) Leist Lab Neurite Outgrowth Assay in human iPSC-derived immature Dorsal Root Ganglia Neurons (UKN5) (AID 2284056)
Method in brief: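 iPSC-derived immature peripheral neurons (SBAD2) seeded on Matrigel with CHIR99021, SU5402 and DAPT, dosed 1 h later for 24 h. Viability from Hoechst H-33342 and calcein-AM live staining, high-content imaging; bidirectional fit versus DMSO.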

[21] = CCTE_Shafer_MEA_dev_LDH: CCTE's Lactate Dehydrogenase Assay for Cytotoxicity in the Neural Network Formation Assay, Shafer Lab (AID 2284068; active means hit-call score of the fitted dose curve at least 0.9, where 1 is the maximum;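 further: exposure for twelve days from plating with re-dosing on DIV 5 and 9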)
Method in brief: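 Developing rat cortical networks on MEA plates are exposed to compound for 12 days from plating. LDH activity is measured spectrophotometrically, with DMSO as baseline.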

[22] = UKN5_HCS_SBAD2_neurite_outgrowth: University of Konstanz (UKN) Leist Lab Neurite Outgrowth Assay in human iPSC-derived immature Dorsal Root Ganglia Neurons (UKN5) (AID 2284070); settings: actives raise or lower the signal
Method in brief: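 Thaw, seed on Matrigel (100.000 cells/cm2), dose 1 h later; at 23 h live-stain with H-33342 and calcein-AM for 60 min; image at 24 h. Neurite area fitted bidirectionally vs DMSO.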

[23] = CCTE_Shafer_MEA_dev_mutual_information_norm: CCTE's Neural Network Formation Assay for Mutual Information Normalization, Shafer Lab (AID 2284091)
Method in brief: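 Shared information across electrodes, tracked on days 5, 7, 9 and 12 of network development and collapsed as trapezoidal area under the curve. Rat cortical cultures were treated continuously from plating, with treatment renewed at feeds on DIV 5 and 9; DMSO baseline, negative-direction fit.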

[24] = CCTE_Shafer_MEA_dev_correlation_coefficient_mean: CCTE's Neural Network Formation Assay for Mean Correlation Coefficient, Shafer Lab (AID 2284093)
Method in brief: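 Extracellular firing from rat cortical networks on 48-well MEAs, DMSO-referenced, negative fitting direction. Compound present from plating to DIV12; mean pairwise correlation per well integrated over DIV5–12 recordings by trapezoidal AUC.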

[25] = UKN2_HCS_IMR90_neural_migration: University of Konstanz (UKN) Leist Lab Neural Crest Cell Migration Assay in human induced IMR90 Pluripotent Stem Cells (UKN2) (AID 2284204); settings: actives raise or lower the signal
Method in brief: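 High-content imaging of calcein-AM and Hoechst stained cells quantifies migration into a stopper-defined gap after 24 h compound exposure. Neural crest cells from IMR90 iPSC migrated 24 h in EGF/FGF N2-S medium before dosing; DMSO baseline.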

[26] = UKN4_HCS_LUHMES_neurite_outgrowth: University of Konstanz (UKN) Leist Lab Neurite Outgrowth Assay in human LUHMES cells (UKN4) (AID 2284206); settings: actives raise or lower the signal
Method in brief: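 Human LUHMES cells were differentiated for two days, replated and treated with chemicals for 24 h. Neurite outgrowth was quantified as calcein-stained neurite area by HCS imaging, fitted bidirectionally relative to DMSO.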

Measured: outcome

CC(C)(C)NCC(O)c1cc(O)cc(O)c1 (stereo unspecified)
inactive: all assays above
